{"source": "PubChem BioAssay (NCI)", "note": "About 79,000 compounds went through this panel and 15% of them were active in at least one assay; those are over-represented in the sample as a whole. A number with no mark means an inactive call. No stated cut-off is given here; in the data, active means growth inhibition above about 70%; inactive means the rest."}
{"assay": "NCI Yeast Anticancer Drug Screen. Data for the cln2 rad14 strain (AID 165);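 further: 0% = growth equal to vehicle treated cultures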", "details": "S. cerevisiae cln2 rad14 strain, at 50.0 µM, stronger effect = higher value", "procedure,_shortened": "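Growth of compound-exposed yeast (cln2 rad14 genotype) measured and expressed as inhibition relative to vehicle.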", "units": {"growth inhibition": "%"}}
{"compound": "Nc1cn[nH]c(=O)n1", "growth inhibition": 13.3}
{"compound": "O=C(O)C1(NO)CCCCC1", "growth inhibition": -9}
{"compound": "O=S(=O)(N1CCCCC1)N1CCCCC1", "growth inhibition": 8.85}
{"compound": "O=C(Cc1ccccc1)Nc1cccc2ccccc12", "growth inhibition": 1}
{"compound": "Nc1ccc(C(=O)Nc2ccc3c(ccc4ccccc43)c2)cc1", "growth inhibition": 1.75}
{"compound": "O=S1(=O)OCOS(=O)(=O)OCO1", "growth inhibition": -4.8}
{"compound": "Cc1ccc(S(=O)(=O)n2ccnc2)cc1", "growth inhibition": 15.9}
{"compound": "Cc1cnc(N)s1", "growth inhibition": -24.7}
{"compound": "CC(C)CC1NC(=O)C(C(C)C)NC(=O)CC(C)COC(=O)C(CC(C)C)N(C)C(=O)C(C(C)C)NC(=O)C(C(C)C)OC1=O", "note": "(stereo not given)", "growth inhibition": 7.95}
{"compound": "O=C(c1nc2ccccc2[nH]1)N1CCN(c2ccccc2)CC1", "growth inhibition": 5.55}
{"compound": "CSC1=Nc2ccccc2N=C(c2ccccc2)C1", "growth inhibition": 9.05}
{"compound": "O=[N+]([O-])C1C=Nc2ccccc2N=C1", "growth inhibition": 21.4}
{"compound": "O=C(CO)c1ccc(-c2ccccc2)cc1", "growth inhibition": -12.7}
{"compound": "Nc1c(S(=O)(=O)O)cc(Br)c2c1C(=O)c1ccccc1C2=O", "growth inhibition": 38}
{"compound": "COc1cc(C(O)C(CO)Oc2c(OC)cc(C3OCC4C(c5cc(OC)c(O)c(OC)c5)OCC34)cc2OC)ccc1O", "note": "(stereo not given)", "growth inhibition": 10}
{"compound": "N#CC(C(=O)C(=O)Nc1cccc(C(F)(F)F)c1)c1c(Cl)cccc1Cl", "note": "(stereo not given)", "growth inhibition": -35}
{"compound": "CC(=O)SC1CC2CCC1C2", "note": "(stereo not given)", "growth inhibition": 9.95}
{"compound": "CNc1ccn(C2OC(CO)C(O)C2O)c(=O)n1", "note": "(stereo not given)", "growth inhibition": 11.9}
{"compound": "Cc1c2n(c(=O)[nH]c1=O)C1OC(CO)C(N=[N+]=[N-])C1O2", "note": "(stereo not given)", "growth inhibition": -12.3}
{"compound": "CC(=O)OC12CC3CCC4C(CCC5(C)C(C(C)CCCC(C)C)CCC45)C3(C)CC1O2", "note": "(stereo not given)", "growth inhibition": -1.2}
{"compound": "O=C(N/N=C\\c1coc([N+](=O)[O-])c1)N/N=C/c1ccoc1", "growth inhibition": -25.7}
{"compound": "O=C(Nc1ccccc1Cl)c1ccc(Cl)cc1", "growth inhibition": -16.2}
{"compound": "CC(C)OC(=O)c1cc(N)ccc1Cl", "growth inhibition": 2.45}
{"compound": "COc1cc(/C=C/C(=O)Oc2ccccc2)ccc1C(=O)O/C=C/c1ccccc1", "growth inhibition": 21.4}
{"compound": "O=C(OC1COC(n2c(=O)oc3ccc(Cl)cc32)C(OC(=O)c2ccccc2)C1OC(=O)c1ccccc1)c1ccccc1", "note": "(stereo not given)", "growth inhibition": -13.2}
{"compound": "CS(=O)(=O)OCC1NC(=O)C(COS(C)(=O)=O)NC1=O", "note": "(stereo not given)", "growth inhibition": 2}
{"compound": "COc1ccc(C(=O)N/N=C/c2c(C)n(C)n(-c3ccccc3)c2=O)cc1", "growth inhibition": -6.45}
{"compound": "COc1ccc(C2OC(=O)C(=O)C2=O)cc1OC", "note": "(stereo not given)", "growth inhibition": -17.4}
{"compound": "CCCCCCC(C#N)(CCN(C)C)c1ccccc1", "note": "(stereo not given)", "growth inhibition": -8}
{"compound": "CCOC(=O)N1C(c2ccccc2)N(c2ccccc2)C(c2ccccc2)N1C(=O)OCC", "note": "(stereo not given)", "growth inhibition": 3.3}
{"compound": "O=C1C(N=Cc2c(O)ccc3ccccc23)CON1C(c1ccccc1)(c1ccccc1)c1ccccc1", "note": "(stereo not given)", "growth inhibition": 20.1}
{"compound": "CCOC(=O)c1c[nH]c2c(=O)n(C)c(=O)[nH]c12", "growth inhibition": -28.8}
{"compound": "COc1ccc(/C=C2\\N=C(c3ccc([N+](=O)[O-])cc3)OC2=O)cc1", "growth inhibition": -9.5}
{"compound": "O=C(O)C1=CN=C(C(=O)O)NN1", "growth inhibition": 19.5}
{"compound": "CCCC(C)C(=O)OC1CCCCC1", "note": "(stereo not given)", "growth inhibition": -21.4}
{"compound": "CCc1nc2cc(F)ccc2[nH]c1=O", "growth inhibition": 21.4}
{"compound": "CCOC(=O)N(CCCl)C(=O)C(C)C", "growth inhibition": 24.8}
{"compound": "CN(C)C(=S)/N=c1\\ssc(=S)n1Cc1ccccc1", "growth inhibition": 16.4}
{"compound": "Cc1cc(=O)n2c(n1)Nc1ccccc1C2", "growth inhibition": 1.65}
{"compound": "O=C1c2ccccc2C(=O)N1/N=C\\c1ccc(O)cc1", "growth inhibition": 12.9}
